Drawing on PubChem BioAssay (Tox21), this text covers Potency, max activation and outcome for 8 compounds.

The structures appear in SMILES notation. Values without a mark were called inactive. Records with an inconclusive call do not appear. Activity calls are given as the source filed them. Unless noted, calls follow the shape of the dose curve; as a rule, active = well fitted curve in the direction sought with a large enough effect in the repeat runs; inconclusive = weak or mixed curves; inactive = no such curve, though single readings can be large; an effect the other way counts as inactive or inconclusive.

Assay [1] addresses Thyrotropin receptor (Homo sapiens) (UniProt P16473). In words: qHTS assay to identify small molecule antagonists of the thyroid stimulating hormone receptor (TSHR) signaling pathway (AID 1259385; calls by dose curve; also: nearly all actives have a fitted effect of over 20% in size; also: potency is read from the fitted curve at half-maximal effect). In a few lines: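 TSHR-HEK293 cells were plated and held 18 h at 37C/5% CO2, then given compound plus Ro20-1724 and stimulated with TSH at 1.5 ng/mL final. After 30 min at room temperature, cAMP was detected with cAMP-d2/anti-cAMP-cryptate (1 h) by fluorescence.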
A general note: In qHTS, concentration-response curves come from the screen itself.

Assay [2] is described as follows: qHTS assay to identify small molecule agonists of the estrogen receptor alpha (ER-alpha) signaling pathway in the presence of an antagonist - cell viability counter screen (AID 1259386).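 Also: series mostly up to about 92 µM; cells exposed to compounds for 22 h at 37 °C before the viability read; nearly all actives have a fitted effect of over 30% in size.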 In short, it runs like this:
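Read-out: CellTiter-Fluor fluorescence after 1hr reagent incubation, measured in the same wells as the luciferase readout. VM7Luc4E2 cells were exposed to 15 compound concentrations with 10.0nM ICI-182,780 for 22hr at 37C.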

Assay [3] deals with Progesterone receptor (Homo sapiens) (UniProt P06401). In words: qHTS assay to identify small molecule agonists of the progesterone receptor (PR) signaling pathway (AID 1346784; calls by dose curve; also: nearly all actives have a fitted effect of over 30% in size). In short, it runs like this: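 Agonist mode, quantitative HTS format in a HEK 293T line expressing a UAS-controlled beta-lactamase reporter; 16 hr compound exposure at 37C in 2% charcoal-stripped FBS, then LiveBLAzer B/G FRET fluorescence.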

The target is the same in assay [4]. In words: qHTS assay to identify small molecule antagonists of the progesterone receptor (PR) signaling pathway (AID 1346795; active = well fitted inhibition curve with a large enough effect in the signal ratio in the repeat runs, not every such curve was filed as active; the % refers to the signal ratio). In short, it runs like this:
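HEK293T PR-UAS-bla reporter cells in charcoal-stripped serum (2%) received compound after a 6 hr settling period, followed by R5020 agonist at 1 nM final; 16 hr incubation preceded the FRET substrate step and fluorescence measurement.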

The nature of assay [5]: qHTS assay to identify small molecule antagonists of the progesterone receptor (PR) signaling pathway - cell viability counter screen (AID 1346798). Also: series mostly up to about 92 µM; nearly all actives have a fitted effect of over 50% in size. In a few lines: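 Same-well multiplex: after 16 hr at 37C with compound and R5020 stimulation, HEK293T cells carrying a UAS-bla reporter received LiveBLAzer substrate (2 hr RT), then CellTiter-Glo (30 min RT) for luminescent viability.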

The nature of assay [6]: qHTS assay to identify small molecule agonists of the progesterone receptor (PR) signaling pathway - cell viability counter screen (AID 1346799; calls by dose curve; also: nearly all actives have a fitted effect of over 45% in size). In a few lines:
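Counter screen for cytotoxicity: compound-treated PR-UAS-bla HEK293T cells (16 hr, 37C, 5% CO2) were assayed with CellTiter-Glo, luminescence measured after 30 min at room temperature.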

Assay [7] in a line: qHTS assay to identify small molecule antagonists of the TGF-beta/Smad signaling pathway - cell viability counter screen (AID 1346824). Also: nearly all actives have a fitted effect of over 50% in size. In a few lines:
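SBE-bla HEK 293T cells were plated overnight at 37 C, then given compounds in DMSO plus TGF-beta1 (added as 0.25 ng/mL solution) for 5 hr. After the bla read, CellTiter-Glo was added to the same wells and luminescence read after 30 min at room temperature.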

A short description of assay [8]: qHTS assay to identify small molecule agonists of the TGF-beta/Smad signaling pathway - cell viability counter screen (AID 1346829). Also: top concentration of the series differs between compounds; nearly all actives have a fitted effect of over 45% in size. In short, it runs like this: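 CellTiter-Glo luminescence readout; SBE-bla HEK 293T cells, overnight plating, compound 5 hr at 37 C/5% CO2, then bla substrate 2 hr RT, then CellTiter-Glo 30 min RT.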
Assay [9] in a line: qHTS assay to identify small molecule agonists of the TGF-beta/Smad signaling pathway (AID 1346859; active = well fitted activation curve with a large enough effect in the signal ratio in the repeat runs, not every such curve was filed as active; the % refers to the signal ratio; also: series mostly up to about 77 µM). In short, it runs like this: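 Smad-responsive beta-lactamase reporter cells (HEK 293T) received compounds from DMSO stocks after overnight attachment, were incubated 5 hr, then treated 2 hr with FRET substrate before dual-emission fluorescence measurement (405 nm excitation).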

The nature of assay [10]: Human pregnane X receptor (PXR) small molecule agonists, qHTS cell viability counter screen (AID 1346977). Also: nearly all actives have a fitted effect of over 50% in size. In short, it runs like this:
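Measures live-cell protease fluorescence (CellTiter-Fluor) in PXR-Luc HepG2 cells treated 24hr with compounds at 37C. Cells had 5hr to attach before pin transfer of DMSO solutions.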

A short description of assay [11]: Caspase-3/7 induction in HepG2 cells by small molecules, qHTS assay (AID 1346978). Also: nearly all actives have a fitted effect of over 15% in size. In short, it runs like this:
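Wild-type HepG2 cells (2,000/well) were settled 5 h at 37 C, 5% CO2, then exposed to compounds in DMSO for 17 h. Caspase-3/7 activity was read by luminescence 30 min after adding Caspase-Glo 3/7 reagent at room temperature.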

The nature of assay [12]: Caspase-3/7 induction in CHO-K1 cells by small molecules, qHTS cell viability counter screen (AID 1346979). Also: nearly all actives have a fitted effect of over 35% in size. In a few lines:
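In the same wells as the caspase read, viability of compound-treated wild-type CHO-K1 cells was assessed using CellTiter-Fluor, added after 16hr at 37C and measured by fluorescence following 1hr further incubation.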

A short description of assay [13]: Caspase-3/7 induction in CHO-K1 cells by small molecules, qHTS assay (AID 1346980). Also: nearly all actives have a fitted effect of over 15% in size. In short, it runs like this: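 Wild-type cells were seeded at 1,500 per well and settled 5 hr at 37 C, 5% CO2, then exposed to DMSO-dissolved compounds for 17 hr. Caspase-Glo 3/7 reagent was added, and luminescence was read after 30min at room temperature.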
Assay [14] in a line: Caspase-3/7 induction in HepG2 cells by small molecules, qHTS cell viability counter screen (AID 1346981). Also: series mostly up to about 92 µM; nearly all actives have a fitted effect of over 30% in size. In short, it runs like this:
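Fluorescence read-out of live-cell protease activity (CellTiter-Fluor) after 1 hr with reagent. This was measured in the same wells as the caspase-3/7 luminescence, on HepG2 cells exposed to DMSO-dissolved compounds for 16 hr at 37 C.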

In assay [15] the target is Nuclear receptor subfamily 1 group I member 2 (Rattus norvegicus) (UniProt Q9R1A7). Briefly: Rat pregnane X receptor (rPXR) activation by small molecules, qHTS assay (AID 1346983). Also: nearly all actives have a fitted effect of over 20% in size. The following applies: rPXR luciferase reporter cells, One-Glo luminescence, 24 h; max activation: hits give high values. In short, it runs like this:
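Cell-based rPXR luciferase reporter assay, 2,000 cells per well, rested 5hr at 37 C before compound addition in DMSO, then 24 hr at 37 C. One-Glo reagent was added and luminescence read after 30 min at room temperature.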

Assay [16] concerns the target Nuclear receptor subfamily 1 group I member 2 (Homo sapiens) (UniProt O75469). In words: CYP3A4 induction through human pregnane X receptor (PXR) by small molecules, qHTS assay (AID 1346984). Also: nearly all actives have a fitted effect of over 40% in size. In short, it runs like this:
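HepG2-derived DPX-2 line carrying PXR plus a CYP3A4-promoter luciferase reporter; cells plated 5 hr, compound-exposed 24 hr at 37C. CYP3A4 activity probed with 3uM (final) Luciferin-IPA for 3hr, then luciferase read after One-Glo.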

Assay [17] has the same target. In words: Human pregnane X receptor (PXR) activation by small molecules, qHTS assay (AID 1346985). Also: nearly all actives have a fitted effect of over 40% in size. In short, it runs like this: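 DPX-2 cells (HepG2 co-transfected with a PXR response element and a CYP3A4-promoter luciferase construct) were seeded at 2,000 per well, rested 5 hr at 37C, then exposed to DMSO-dissolved compounds for 24 hr. Activation was read as luciferase luminescence.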

For assay [18], the target named is Thyrotropin-releasing hormone receptor (Homo sapiens) (UniProt P34981). In words: qHTS assay to identify small molecule antagonists of the thyrotropin-releasing hormone receptor (TRHR) signaling pathway (AID 1346877; active = well fitted inhibition curve with a large enough effect in the repeat runs, not every such curve was filed as active; also: series mostly up to about 51 µM). In a few lines:
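HEK293/TRHR cells, 18 h, 37 °C; Ca2+ dye 2 h; cpd 5 min RT; TRH 1 nM final; fluorescence read 3 min, 1 s intervals; 15 concs, triplicate.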

Assay [19] has the same target. In words: qHTS assay to identify small molecule agonists of the thyrotropin-releasing hormone receptor (TRHR) signaling pathway (AID 1346891; calls by dose curve;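 also: HEK293 cells expressing TRHR with calcium dye readout; series mostly up to about 58 µM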). In short, it runs like this: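 Agonist-mode calcium mobilisation screen: TRHR-transfected HEK293 cells cultured overnight (18 h), dye-loaded for 2 h at 37 °C, exposed to compounds, and monitored by fluorescence for 3 min.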

Assay [20] concerns the target Nuclear receptor subfamily 1 group I member 2 (Homo sapiens) (UniProt O75469). Briefly: Human pregnane X receptor (PXR) small molecule agonists, qHTS assay (AID 1346982). Also: nearly all actives have a fitted effect of over 35% in size. In a few lines:
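HepG2 PXR-Luc reporter line, 5% charcoal-stripped FBS; 5 hr pre-incubation, compound (DMSO) 24 hr at 37 C/5% CO2; ONE-Glo 30 min RT; luminescence read-out.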
% is scaled to controls: 0 for no effect and ±100 for the full control effect.

Chain of Thyrotropin receptor (Homo sapiens) (P16473 whole entry, looked up): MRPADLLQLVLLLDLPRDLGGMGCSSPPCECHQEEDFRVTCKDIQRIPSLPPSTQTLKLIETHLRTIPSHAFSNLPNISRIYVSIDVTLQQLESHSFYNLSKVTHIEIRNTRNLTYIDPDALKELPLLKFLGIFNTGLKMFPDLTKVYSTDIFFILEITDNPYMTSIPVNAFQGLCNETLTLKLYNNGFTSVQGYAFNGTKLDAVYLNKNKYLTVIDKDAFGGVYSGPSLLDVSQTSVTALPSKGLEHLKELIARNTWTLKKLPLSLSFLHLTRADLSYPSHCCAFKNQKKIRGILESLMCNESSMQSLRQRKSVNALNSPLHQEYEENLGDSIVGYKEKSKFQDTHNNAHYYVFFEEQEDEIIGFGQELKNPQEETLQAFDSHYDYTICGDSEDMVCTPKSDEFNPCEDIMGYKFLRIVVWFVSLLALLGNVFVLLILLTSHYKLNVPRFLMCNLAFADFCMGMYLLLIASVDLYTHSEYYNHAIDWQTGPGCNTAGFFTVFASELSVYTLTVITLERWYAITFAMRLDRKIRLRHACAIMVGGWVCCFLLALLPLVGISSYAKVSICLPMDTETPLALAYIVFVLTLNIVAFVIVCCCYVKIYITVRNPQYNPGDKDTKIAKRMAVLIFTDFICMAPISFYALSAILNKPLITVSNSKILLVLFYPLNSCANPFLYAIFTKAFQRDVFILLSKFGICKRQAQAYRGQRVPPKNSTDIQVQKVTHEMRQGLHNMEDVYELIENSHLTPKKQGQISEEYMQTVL
Chain of Progesterone receptor (Homo sapiens) (P06401 whole entry, looked up): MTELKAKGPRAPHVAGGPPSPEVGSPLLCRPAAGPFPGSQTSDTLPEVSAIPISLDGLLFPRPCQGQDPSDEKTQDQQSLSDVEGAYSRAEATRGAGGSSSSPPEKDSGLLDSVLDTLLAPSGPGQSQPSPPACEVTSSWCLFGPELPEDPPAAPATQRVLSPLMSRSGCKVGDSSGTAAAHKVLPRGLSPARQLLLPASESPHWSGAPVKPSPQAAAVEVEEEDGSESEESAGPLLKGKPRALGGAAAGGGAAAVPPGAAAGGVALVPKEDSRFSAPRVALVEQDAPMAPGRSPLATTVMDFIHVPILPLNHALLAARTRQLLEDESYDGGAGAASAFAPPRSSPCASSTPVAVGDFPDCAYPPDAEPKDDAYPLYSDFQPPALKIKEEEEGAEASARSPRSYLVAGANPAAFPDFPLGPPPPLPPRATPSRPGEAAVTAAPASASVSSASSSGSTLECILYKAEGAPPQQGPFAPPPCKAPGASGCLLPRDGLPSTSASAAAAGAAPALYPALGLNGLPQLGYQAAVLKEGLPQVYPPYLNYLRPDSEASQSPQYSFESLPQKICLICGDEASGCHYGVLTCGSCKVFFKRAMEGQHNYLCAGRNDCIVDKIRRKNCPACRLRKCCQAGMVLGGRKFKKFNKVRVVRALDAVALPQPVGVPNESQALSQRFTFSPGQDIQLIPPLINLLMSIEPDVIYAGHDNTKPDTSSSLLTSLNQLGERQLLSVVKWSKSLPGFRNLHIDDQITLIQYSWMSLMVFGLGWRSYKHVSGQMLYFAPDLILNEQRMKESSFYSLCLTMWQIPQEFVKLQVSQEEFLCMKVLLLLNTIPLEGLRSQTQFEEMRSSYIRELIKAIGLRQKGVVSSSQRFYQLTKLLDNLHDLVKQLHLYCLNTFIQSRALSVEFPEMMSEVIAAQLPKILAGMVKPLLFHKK
Chain of Nuclear receptor subfamily 1 group I member 2 (Homo sapiens) (O75469 whole entry, looked up): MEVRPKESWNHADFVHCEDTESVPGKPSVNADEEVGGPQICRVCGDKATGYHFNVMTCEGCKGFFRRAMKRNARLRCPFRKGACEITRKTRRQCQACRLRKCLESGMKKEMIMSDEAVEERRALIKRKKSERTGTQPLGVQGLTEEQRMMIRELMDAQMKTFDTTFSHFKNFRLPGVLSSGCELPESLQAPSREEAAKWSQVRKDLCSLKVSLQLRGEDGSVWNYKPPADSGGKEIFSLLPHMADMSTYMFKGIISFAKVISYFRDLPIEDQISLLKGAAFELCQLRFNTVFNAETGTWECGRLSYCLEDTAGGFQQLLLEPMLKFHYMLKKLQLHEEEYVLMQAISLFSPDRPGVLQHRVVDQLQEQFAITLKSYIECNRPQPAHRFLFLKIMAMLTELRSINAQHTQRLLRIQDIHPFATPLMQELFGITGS
Chain of Nuclear receptor subfamily 1 group I member 2 (Rattus norvegicus) (Q9R1A7 whole entry, looked up): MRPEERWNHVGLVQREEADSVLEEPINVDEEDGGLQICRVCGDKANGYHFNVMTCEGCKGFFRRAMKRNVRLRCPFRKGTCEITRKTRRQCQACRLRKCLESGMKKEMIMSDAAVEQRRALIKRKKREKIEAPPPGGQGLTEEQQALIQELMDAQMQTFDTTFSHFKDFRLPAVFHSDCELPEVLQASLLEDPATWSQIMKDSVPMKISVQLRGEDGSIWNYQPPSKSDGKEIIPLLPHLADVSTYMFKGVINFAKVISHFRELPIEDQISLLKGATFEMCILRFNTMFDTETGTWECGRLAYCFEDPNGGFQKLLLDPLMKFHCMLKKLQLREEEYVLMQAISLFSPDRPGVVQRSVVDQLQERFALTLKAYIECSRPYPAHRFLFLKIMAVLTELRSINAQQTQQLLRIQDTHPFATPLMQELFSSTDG
Chain of Thyrotropin-releasing hormone receptor (Homo sapiens) (P34981 whole entry, looked up): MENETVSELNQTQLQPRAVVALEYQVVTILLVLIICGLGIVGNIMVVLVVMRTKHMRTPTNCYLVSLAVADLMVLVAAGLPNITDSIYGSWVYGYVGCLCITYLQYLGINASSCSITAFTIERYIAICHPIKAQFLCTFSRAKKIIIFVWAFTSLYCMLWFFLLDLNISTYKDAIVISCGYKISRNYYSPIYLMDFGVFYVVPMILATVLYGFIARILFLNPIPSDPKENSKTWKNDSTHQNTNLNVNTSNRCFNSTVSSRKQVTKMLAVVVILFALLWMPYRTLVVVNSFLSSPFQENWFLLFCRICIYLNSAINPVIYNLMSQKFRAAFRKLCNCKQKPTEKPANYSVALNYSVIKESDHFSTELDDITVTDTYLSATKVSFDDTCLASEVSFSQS

As to `COc1ccccc1N1CCN(CCCCNC(=O)c2ccc(-c3ccc(C(C)=O)cc3)cc2)CC1`, in [1], the Potency was 18.8 µM (active). Besides, the Potency result in [2], in assay [3], in [4], in [5], in assay [6] and in [7] was “inactive” throughout. For the same compound, the Potency result in [8], in assay [9], in [10], in assay [11], in assay [12] and in assay [13] was “inactive” each time. For the same compound, the Potency result in [14], in assay [16] and in [17] was “inactive” in each case. Besides, the max activation in assay [15] is -3.31%.

`N#CCc1ccc(Cl)cc1Cl`: the Potency entry in assay [1], in [2], in assay [3], in assay [4], in assay [5] and in assay [6] was “inactive” in each case. Moreover, the Potency result in [7], in [9], in assay [19], in [10], in [11] and in [12] was “inactive” throughout. For the same compound, the Potency entry in assay [14] and in assay [20] was “inactive” in each case. The compound was classed as inactive in [18].

Regarding `Nc1ncnc2c1ncn2[C@H]1CC[C@@H](CO)O1`, the Potency result in [1], in assay [2], in assay [3], in [4], in [5] and in [6] was “inactive” each time. In addition, the Potency entry in [7], in [8], in assay [9], in [19], in [10] and in [11] was “inactive” in each case. For the same compound, the Potency entry in assay [12], in assay [14], in assay [16] and in assay [17] was “inactive” each time. Also, the compound was classed as inactive in [18]. Moreover, in [15], the max activation is 1.66%.

Consider `CC(O)c1ccccc1` (configuration not stated), for which the Potency entry in [1], in assay [2], in assay [3], in [4], in assay [5] and in assay [6] was “inactive” each time. The Potency entry in [7], in [8], in assay [9], in [19], in assay [10] and in [11] was “inactive” throughout. Moreover, the Potency entry in assay [12], in assay [13], in assay [14] and in assay [20] was “inactive” in each case. Besides, the outcome in assay [18] was inactive.

Regarding `CCOC(C)=O`, the Potency entry in assay [1], in [2], in assay [3], in [4], in assay [5] and in assay [6] was “inactive” each time. The Potency entry in assay [7], in [8], in [9], in [19], in [10] and in [11] was “inactive” in each case. Further, the Potency result in [12], in assay [13], in assay [20], in assay [16] and in [17] was “inactive” in each case. Also, the compound was classed as inactive in [18]. In assay [15], the max activation was -1.67%.

Turning to `CC(=O)c1cc2ccccc2s1`, the Potency result in [1], in [2], in assay [3], in assay [4], in assay [5] and in assay [6] was “inactive” in each case. In addition, the Potency result in assay [7], in assay [8], in [9], in assay [10], in assay [11] and in assay [13] was “inactive” in each case. The Potency entry in assay [14] and in [20] was “inactive” in each case.

Regarding `C=C1C[C@@]23CC[C@H]4[C@@](C)(CCC[C@@]4(C)C(=O)O[C@@H]4O[C@H](CO)[C@@H](O)[C@H](O)[C@H]4O)[C@@H]2CC[C@]1(O[C@@H]1O[C@H](CO)[C@@H](O)[C@H](O[C@@H]2O[C@H](CO)[C@@H](O)[C@H](O)[C@H]2O)[C@H]1O[C@@H]1O[C@H](CO)[C@@H](O)[C@H](O)[C@H]1O)C3`, the Potency result in [1], in [2], in assay [3], in assay [4], in assay [5] and in assay [6] was “inactive” in each case. Further, the Potency entry in [7], in assay [9], in assay [19], in assay [10], in assay [11] and in [12] was “inactive” in each case. For the same compound, the Potency result in [13], in assay [14] and in assay [20] was “inactive” each time. For the same compound, in assay [18], the outcome was inactive.

Take `O=C(O)C[C@H](NC(=O)OCc1ccccc1)C(=O)O`: the Potency entry in [1], in assay [2], in assay [3], in assay [4], in assay [5] and in assay [6] was “inactive” throughout. In addition, the Potency result in assay [7], in assay [8], in [9], in assay [19], in [10] and in assay [11] was “inactive” in each case. The Potency entry in assay [12], in assay [14] and in assay [20] was “inactive” each time. Besides, the compound was called inactive in [18].
